# Sampled rows, rich in hits. Any-hit rate of the full collection: about 7.2%.
# Sm TGR block – qHTS Assay for the Inhibitors of Schistosoma Mansoni Peroxiredoxins. Schistosoma mansoni thioredoxin glutathione reductase (TGR), Q962Y6. purified TGR, DTNB reduction, TNB absorbance 405 nm. Potency, µM (doses to about 114 µM), for the others: at the top dose activity change, negative = inhibition, hits mostly inhibitors. 3% of 360,000 active. AID 485364, 2010; also: nearly all actives have a fitted effect of over 60% in size
#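 TGR 20 nM + NADPH 100 uM (dispensed conc.), cpd preinc 15 min RT; start with NADPH (500 uM addition) then DTNB (15 mM addition). Kinetic TNB absorbance, 405 nm filter. Four-parameter Hill fit across titration.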
# Lassa entry inh – qHTS for Inhibitors of binding or entry into cells for Lassa Virus; Lassa virus pseudotype entry inhibition, cell reporter; 1.2% of 300,000 active; AID 540256, 2011; Potency, µM (highest dose often 37.9 µM), for the others: top-dose activity change, negative = inhibition, actives largely listed as inhibitors; calls by dose curve; tested in HEK293 cells; also: nearly all actives have a fitted effect of over 50% in size
# MARV entry inh – qHTS for inhibitors of binding or entry into cells for Marburg Virus; Marburg virus pseudotyped entry inhibition, cell reporter; 1.8% of 300,000 active; Potency, µM (titrated, usually from 37.8 µM), for inactives: at the highest dose activity change, negative = inhibition, actives largely listed as inhibitors; calls by dose curve; tested in HEK293 cells
# FMDV antiviral – High Throughput Screening for Foot and Mouth Disease Virus Antivirals | Potency, µM (doses to about 57.9 µM), without a hit: at the top dose activity change, negative = inhibition, most hits filed as inhibitors | AID 1159524, 2015 | FMDV antiviral cell-based qHTS | 1.2% of 410,000 active; calls by dose curve; tested in HEK293T cells; also: read-out not given here; nearly all actives have a fitted effect of over 45% in size
# HCV inhibitor – qHTS Assay for Inhibitors of Hepatitis C Virus (HCV). Huh7.5.1 HCVcc-Cre infection, luciferase reporter, 44 h. Potency, µM (titrated, usually from 41.8 µM), inactives show at the highest dose activity change, negative = inhibition, most hits filed as inhibitors. 3.4% of 340,000 active
#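 Luciferase read-out (15 sec integration) after a 15 min room-temperature substrate step quantifies HCVcc-Cre infection. Cells, 1,000 per well, had compound added 4 h post-plating, then virus at ~0.5 moi, and were cultured 44 h.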
# RE007 growth inh – qHTS Assay for Inhibitors of the HIV-1 protein Vpr; 0.21% of 360,000 active; Potency, µM (titrated, usually from 92.2 µM), without a hit: at the highest dose activity change, negative = less growth, hits mostly inhibitors; S. pombe RE007 Vpr strain, BacTiter-Glo ATP luminescence, 24 h; active = well fitted falling curve with a large enough effect; inconclusive = small, poorly fitted or top-dose-only effect; inactive = no such curve, though single readings can be large or run the other way; also: nearly all actives have a fitted effect of over 50% in size
#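 Fission yeast RE007 carrying one integrated HIV-1 vpr copy, seeded at OD 0.01 in PMG+AL medium with 23 nL pinned compound. Grown 24 h at 30 degrees; viability read by BacTiter-Glo luminescence after 5 min.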
# Starred values were filed as active, the others as inactive; u = inconclusive; x = no result given; [ ] = another dose, or the depositor's remark. Unless noted, calls follow the shape of the dose curve; as a rule, active = well fitted curve in the direction sought with a large enough effect; inconclusive = small, poorly fitted or top-dose-only effect, or another doubt; inactive = no such curve, though single readings can be large; an effect the other way counts as inactive or inconclusive. % is scaled to controls: 0 for no effect and ±100 for the full control effect; potency is read from the fitted curve at half-maximal effect.
SMILES,Sm TGR block,Lassa entry inh,MARV entry inh,FMDV antiviral,HCV inhibitor,RE007 growth inh
Cn1cc(CN2CCOc3ccc(C(O)C4CCCCC4)cc3C2)cn1 (configuration not stated),x,x,x,-29%,x,x
CC1CCC(NCCc2ccc3c(c2)OCO3)CC1 (configuration not stated),3%,8%,16µM*,x,u,2%
COc1ccc2c(c1)CCc1cnc(-n3ncc(C(=O)N(C)CCc4ccccn4)c3C)nc1-2,x,x,x,-11%,x,x
CCOC(=O)c1c(-c2ccccc2)oc2ccc(OC)cc12,2%,-1%,28%,-5%,11µM*,-12%
Cc1ccccc1OCc1n(CC(=O)OC2CC(C)CCC2C(C)C)c2ccccc2[n+]1C (configuration not stated),-18%,u,3.5µM*,u,u,15%
COc1ccc(NC(=O)CN2CCN(CC(=O)Nc3ccccc3Cl)CC2)cc1Cl,16%,-11%,-2%,40µM*,0%,-6%
COC(=O)c1[nH]c2ccc(C)cc2c1NC(=O)CN1CCN(c2ccc(F)cc2)CC1,-6%,13µM*,u,25µM*,u,1%
Cc1c(NC(=O)c2ccc(-c3cccc([N+](=O)[O-])c3)o2)cccc1-c1nc2cc(Cl)ccc2o1,35µM*,23%[46.1 µM],30%[46.1 µM],48%,x,x
CCC(CC)C(=O)Nc1ccc2nc(SCC(=O)N3CCCC3)sc2c1,u,-3%[46.1 µM],11%[46.1 µM],-16%,x,x
O=C1c2[nH]nc(-c3ccc(F)cc3)c2C(c2ccccc2F)N1c1ccccc1 (configuration not stated),0%,u,-16%[46.1 µM],u,x,x
CCOC(=O)Cc1csc(NC(=O)/C=C\c2ccccc2Cl)n1,-13%,u,u,-19%,10µM*,-12%
Cc1ccc(/C=C/C(=O)Nc2cccnc2)o1,8.9µM*,11%,-6%,57%,26%,-3%
COc1c(C)cc(Br)cc1C(=O)NC(=S)Nc1ccc(Cl)c(C(=O)O)c1,-31%,-19%,u,67%,5%,-7%
COc1ccc2cc(C#N)c(NC(C)C)nc2c1,1%,3%,-6%[46.1 µM],-11%,u,6%
Cc1nc(SCC(=O)NCC(F)(F)F)c2c(-c3cccs3)csc2n1,9%,x,x,-6%,u,0%
Cc1ccc(NC(=O)Cn2cc(S(=O)(=O)N3CCCC3)c(S(=O)(=O)N3CCCC3)c2)cc1F,-1%,29%[46.1 µM],x,29%,x,x
COc1cc(NS(=O)(=O)c2ccc(C)cc2)c2ncccc2c1,8%,u,u,u,u,-4%
Cc1cc2c(s1)c1c(C)nn(Cc3ccc(F)cc3)c(=O)c1n2C,0%,x,x,x,x,x
CC1(c2ccccc2)CC(c2ccccc2)=Nc2ccccc2N1 (configuration not stated),u,29%,-9%[14.2 µM],9%,6%,-8%
COC(=O)C1=C(c2c(C)noc2C)C[C@@H]2CC[C@H]1N2C(=O)N1CCOCC1,50µM*,x,x,-1%,27%,-4%
CC(=O)c1sc(N/N=C2\CC3CC2C(C)C3(C)C)nc1C (configuration not stated),1.6µM*,0%[46.1 µM],u,20%,-21%,6%
CC(C)(C)c1ccc(/C=C(\c2nc3ccccc3[nH]2)S(=O)(=O)c2ccccc2)cc1,x,x,x,20µM*,11µM*,7%
CCOc1ccc(NC(=O)c2nnn(CC(=O)Nc3ccccc3OCC)c2N)cc1,6%,1%,0%,0%,11µM*,-2%
Cc1ccc(NC(=O)c2ccc(Cl)c(NC(=O)c3cccs3)c2)cc1,2%,x,x,7%,13µM*,-17%
Cc1ccc(NC(=O)c2cccs2)cc1,6%,-2%,-5%,x,-4%,-18%
SMILES,Sm TGR block,Lassa entry inh,MARV entry inh,FMDV antiviral,HCV inhibitor,RE007 growth inh
Cc1ccc(Nc2nc(OC(C(F)(F)F)C(F)(F)F)nc(N3CCOCC3)n2)cc1,-13%,11%,1µM*,u,-3%,6%
Brc1ccc(-c2csc(/N=C/N3CCOCC3)n2)cc1,-7%,u,u,-5%,u,-19%
CCCN1C/C(=C/c2cccc([N+](=O)[O-])c2)C(=O)/C(=C/c2cccc([N+](=O)[O-])c2)C1,-20%,2µM*,u,2.5µM*,u,-8%
Cc1nc(SCC(=O)NC(C)(C#N)C2CC2)c2c(-c3cccs3)csc2n1 (configuration not stated),0%,u,u,0%,10µM*,11%
Cc1cccc(NC(=O)C2C3C=CC(O3)C2C(=O)O)c1C (configuration not stated),45µM*,-24%[46.1 µM],7%[46.1 µM],22%,23%,-21%
CCOc1ccc(-n2c(=O)c3c(C)c(C)sc3n(CC(=O)NCCc3ccccc3)c2=O)cc1,5%,-2%[46.1 µM],-11%[46.1 µM],-11%,x,x
CC1=C(CC(=O)O)c2cc(F)ccc2/C1=C/c1ccc(S(C)=O)cc1 (configuration not stated),20µM*,x,x,21%,31%,2%[18.4 µM]
C=C(C)COc1ccc2c(CC)cc(=O)oc2c1C,-1%,1%,u,2%,11µM*,u
CCCC(CCC)C(=O)NC1CC(=O)N(c2ccc3c(c2)OCCO3)C1 (configuration not stated),-1%,20%[46.1 µM],x,-6%,x,x
O=C(/C=C/c1ccccc1)C1C(=O)c2ccccc2C1=O,-10%,7%,9%,u,u,-18%
CCOc1ccc(S(=O)(=O)N2CCC(n3c(C)nc4cccnc43)CC2)cc1,-16%,8%[46.1 µM],x,u,x,x
Cc1c(Cl)cccc1NC(=O)Nc1nnc(N2CCCCCC2)s1,9%,-12%[46.1 µM],-19%[46.1 µM],10%,x,x
CCCNC(=O)c1ccccc1NC(=O)c1ccc2c(c1)NC(=O)C(C)S2 (configuration not stated),-22%,x,x,-14%,4.5µM*,8%
CO[C@H]1[C@H](NC(=O)c2ccsc2)c2ccccc2C12CCN(Cc1cc(Cl)ccc1O)CC2,x,x,x,-11%,x,x
C=CCOC(=O)C(C(C)=O)[C@@H](NC(=O)OC)c1cccc(F)c1 (some centres not stated),x,x,12%[14.2 µM],x,x,x
Cc1cc(C(=O)CCl)c(C)n1Cc1ccco1,4µM*,u,u,28µM*,u,3%
COC/C=C/C1=CC2=CC(=O)C(C)(OC(=O)c3ccco3)C(=O)C2=CO1 (configuration not stated),3.2µM*,x,x,x,x,x
Clc1ccc(C(Cn2ccnc2)OCc2csc3c(Cl)cccc23)c(Cl)c1 (configuration not stated),21%,x,x,-2%,13µM*,u

# Assay outcomes: PubChem, National Center for Advancing Translational Sciences (NCATS)
